Values joined by “and” are separate entries in the source; they are usually repeats but may differ in a detail not shown here. Identical values can stand only once. Out of some 5,500 compounds screened, about 2,000 (36%) were called active. About 18% were inconclusive and are not listed. Rule as the data show it: active = normalized growth mostly below about 0.91 (no sharp cut-off); inconclusive = no clear call, values can overlap the other calls; inactive = mostly above about 0.92. This is one part of the list.
Assay: chemical genetic growth profiling, strain panel (AID 1159580);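 also: tested at 20 µM; growth read once vehicle control cultures reached saturation at 30 °C; 1 = growth at the plate median or of vehicle wells; lower values mean less growth of the strain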
Settings: S. cerevisiae deletion strains, growth OD

Measured: normalized growth

CN1CCN(C(c2ccccc2)c2ccccc2)CC1
inactive: locus YAL013W, strain DEP1, stronger effect = lower value 0.996 | locus YAL021C, strain ccr4, stronger effect = lower value 0.973 | locus YAL026C, strain drs2, stronger effect = lower value 0.988 | locus YAL030W, strain snc1, stronger effect = lower value 0.996 | locus YBL061C, strain skt5, stronger effect = lower value 0.993 | locus YBR009C, strain hhf1, stronger effect = lower value 1.01 | locus YBR021W, strain FUR4, stronger effect = lower value 0.998 | locus YBR023C, strain chs3, stronger effect = lower value 0.985 | locus YBR171W, strain sec66, stronger effect = lower value 0.975 | locus YBR229C, strain ROT2, stronger effect = lower value 1.01 | locus YBR231C, strain swc5, stronger effect = lower value 0.966 | locus YBR279W, strain paf1, stronger effect = lower value 0.995 | locus YCL011C, strain gbp2, stronger effect = lower value 0.998 | locus YCL016C, strain dcc1, stronger effect = lower value 0.973 | locus YCL029C, strain bik1, stronger effect = lower value 0.973 | locus YCL069W, strain vba3, stronger effect = lower value 0.995 | locus YCR088W, strain abp1, stronger effect = lower value 0.983 | locus YDL005C, strain med2, stronger effect = lower value 0.969 | locus YDL035C, strain GPR1, stronger effect = lower value 0.984 | locus YDL040C, strain nat1, stronger effect = lower value 0.98 | locus YDL074C, strain BRE1, stronger effect = lower value 0.993 | locus YDL101C, strain DUN1, stronger effect = lower value 1 | locus YDL134C, strain PPH21, stronger effect = lower value 1.01 | locus YDL185W, strain tfp1, stronger effect = lower value 0.942 | locus YDL192W, strain arf1, stronger effect = lower value 0.971 | locus YDR001C, strain nth1, stronger effect = lower value 1.02 | locus YDR069C, strain doa4, stronger effect = lower value 0.964 | locus YDR101C, strain arx1, stronger effect = lower value 0.988 | locus YDR137W, strain rgp1, stronger effect = lower value 0.994 | locus YDR150W, strain NUM1, stronger effect = lower value 0.989 | locus YDR159W, strain sac3, stronger effect = lower value 0.991 | locus YDR162C, strain NBP2, stronger effect = lower value 1.01 | locus YDR195W, strain ref2 0.958 | locus YDR297W, strain sur2, stronger effect = lower value 0.996 | locus YDR318W, strain mcm21, stronger effect = lower value 0.969 | locus YDR334W, strain swr1, stronger effect = lower value 0.977 | locus YDR335W, strain msn5, stronger effect = lower value 0.994 | locus YDR388W, stronger effect = lower value 0.966 | locus YDR392W, strain spt3, stronger effect = lower value 0.915 | locus YDR502C, strain sam2, stronger effect = lower value 0.978 | locus YEL003W, strain gim4, stronger effect = lower value 0.984 | locus YEL037C, strain rad23, stronger effect = lower value 0.988 | locus YEL061C, strain CIN8 (second series), stronger effect = lower value 0.997 | locus YEL061C, strain CIN8, stronger effect = lower value 0.975 | locus YER015W, strain faa2, stronger effect = lower value 0.979 | locus YER016W, strain bim1, stronger effect = lower value 0.971 | locus YER110C, stronger effect = lower value 0.973 | locus YER111C, strain swi4, stronger effect = lower value 0.983 | locus YER155C, strain BEM2 (second series), stronger effect = lower value 0.932 | locus YER155C, strain BEM2, stronger effect = lower value 1 | locus YER167W, strain BCK2, stronger effect = lower value 0.997 | locus YFR010W, strain ubp6, stronger effect = lower value 0.99 | locus YGL078C, strain dbp3, stronger effect = lower value 0.989 | locus YGL086W, strain mad1, stronger effect = lower value 0.983 | locus YGL167C, strain pmr1, stronger effect = lower value 0.98 | locus YGL173C, strain kem1, stronger effect = lower value 0.979 | locus YGL227W, strain vid30, stronger effect = lower value 0.968 | locus YGL240W, strain doc1, stronger effect = lower value 1.01 | locus YGL248W, strain PDE1, stronger effect = lower value 1 | locus YGL253W, strain hxk2, stronger effect = lower value 0.985 | locus YGR078C, strain PAC10, stronger effect = lower value 0.998 | locus YGR135W, strain pre9, stronger effect = lower value 0.979 | locus YGR229C, strain SMI1, stronger effect = lower value 1.03 | locus YGR252W, strain gcn5, stronger effect = lower value 1.03 | locus YHR013C, strain ard1, stronger effect = lower value 0.902 | locus YHR027C, strain rpn1, stronger effect = lower value 0.985 | locus YHR030C, strain SLT2, stronger effect = lower value 0.995 and 0.998 | locus YHR079C, strain IRE1 (second series), stronger effect = lower value 0.969 | locus YHR079C, strain IRE1, stronger effect = lower value 0.992 | locus YHR094C, strain hxt1, stronger effect = lower value 0.965 | locus YHR129C, strain ARP1, stronger effect = lower value 0.999 | locus YHR142W, strain chs7, stronger effect = lower value 1 | locus YHR200W, strain rpn10, stronger effect = lower value 0.966 | locus YIL066C, strain RNR3, stronger effect = lower value 1 | locus YIL073C, strain SPO22, stronger effect = lower value 0.965 | locus YIL125W, strain kgd1, stronger effect = lower value 0.981 | locus YIR030C, strain dcg1, stronger effect = lower value 0.967 | locus YJL092W, strain hpr5, stronger effect = lower value 0.991 | locus YJL095W, strain BCK1 (second series), stronger effect = lower value 0.993 | locus YJL095W, strain BCK1, stronger effect = lower value 0.966 and 0.998 | locus YJL115W, strain asf1, stronger effect = lower value 0.996 | locus YJL129C, strain trk1, stronger effect = lower value 0.968 | locus YJL134W, strain LCB3, stronger effect = lower value 0.997 | locus YJL154C, strain vps35, stronger effect = lower value 0.999 | locus YJL164C, strain tpk1, stronger effect = lower value 1.02 | locus YJL166W, strain qcr8, stronger effect = lower value 1.01 | locus YJL168C, strain set2, stronger effect = lower value 0.968 | locus YJL187C, strain SWE1 (second series), stronger effect = lower value 0.999 | locus YJL187C, strain SWE1, stronger effect = lower value 0.994 | locus YJR043C, strain POL32, stronger effect = lower value 1.01 | locus YJR066W, strain TOR1, stronger effect = lower value 0.994
